According to ChEMBL document CHEMBL3988442, “University of Dundee, Small-Polar-MMV Screening Library” (2021):
In all, about 48,000 compounds went through this assay and about 13,000 (27%) showed an effect of 50% or more. The list shows a part of the results.

tested on: Wolbachia pipientis; assay: Anti-Wolbachia Cell-Based Screen; format: functional; set-up: scale not given: in the data most compounds retested in dose-response had high values; conditions: 5 µM

Structure (SMILES)	Percent Effect [%]
CCN1CCCC(O)(CNCc2ccccc2F)C1 (stereo unspecified)	5.055
O=C(COC[C@@]12CCC[C@@H]1CN(C1CCC1)C2)N1CCCC1.O=C(O)C(F)(F)F	106.1
CCN1CCN(S(=O)(=O)c2cnc(NC(C)=O)s2)CC1	-4.735
C[C@@H]1CN(C(=O)CCCN2CCOCC2)C[C@@]1(O)C1CC1	-18.09
CC1(C)CN(C(=O)c2cnc(CN3CCCC3)s2)CC[C@]1(C)O	-20.27
O=C(NCc1ccc(Cl)cc1Cl)NCC1(O)CCSC1 (stereo unspecified)	-14.06
CCC(C)N(C)CCNC(=O)NCc1cccc(-n2cncn2)c1 (stereo unspecified)	23.44
O=C1NCCN1C1CCN(Cc2nc(-c3ccoc3)no2)CC1	0.168
CN(CCCc1cnn(C)c1)C(=O)Nc1cccc2[nH]ncc12	-6.714
CNC(=O)c1cc2c(nc1NCC1CC1)CCN(S(=O)(=O)C1CC1)CC2	20.95
N[C@H]1CN(C(=O)Cc2ccc(CO)cc2)C[C@@H]1C1CC1	-4.225
CCc1ncncc1C(=O)N1CCOC(c2nc(C)n[nH]2)C1 (stereo unspecified)	2.402
O=C(NCCCC(=O)N1Cc2ccccc2C1)NCc1cccnc1	2.963
COc1ccc(OC)c(C2CCN(CC(C)(C)N3CCOCC3)C2)c1 (stereo unspecified)	-1.124
CN(C)C(=O)COC[C@@]12CCC[C@@H]1CN(C1CCCC1)C2.O=C(O)C(F)(F)F	-10.47
Cc1nc(CN2CCC2(CCCc2ccccn2)C(=O)N(C)C)co1 (stereo unspecified)	74.52
Cc1n[nH]c(C)c1CN(C)C(C(=O)O)c1c(F)cccc1OC(C)C (stereo unspecified)	-15.01
CCN1CCN(C)C2(CCN(C(=O)CC(F)(F)F)CC2)C1=O	118.4
Cc1nc(C)n(CC2CCCN(CCCOc3ccc(F)cc3)C2)n1 (stereo unspecified)	86.71
O=C1O[C@@H]2CN(Cc3ccccc3F)C[C@@H]2N1CCCN1CCOCC1	2.415
CCc1nc(C2CCCN2C(=O)c2cc(C3CC3)[nH]n2)no1 (stereo unspecified)	-2.923
COCC(=O)N1CCN(Cc2cc(-c3ccncc3)nn2C)CC1	92.41
CN(Cc1ccncn1)C(=O)c1cccc(CCC(C)(C)O)c1	-19.37

Structure (SMILES)	Percent Effect [%]
CCc1noc(C(C)N2CCN(Cc3noc(C)n3)CC2)n1 (stereo unspecified)	-22.55
Cn1ccc(C(=O)N2C[C@@H]3CCN(c4cnccn4)C[C@@H]3C2)n1.O=C(O)C(F)(F)F	6.862
O=C(N1CCOCC1)[C@@]12CCO[C@@H]1CCN(CC1CCCCC1)C2.O=C(O)C(F)(F)F	16.73
Cc1cscc1C(=O)Nc1cc(CSCCO)ccn1	-31.68
CNC(=O)[C@@H]1C[C@@H](NC(=O)CSc2ccccc2)CN1C1CCOCC1	0.9976
Fc1cccc(-c2c[nH]c([C@@H]3COCCN3C3CCOCC3)n2)c1	5.513
COc1cc(N2CC[C@@H]3O[C@@H](C(=O)NC(C)C)C[C@@H]32)ncn1	103.8
CN(C)Cc1cc(-c2nccn2CCc2cccnc2)ccc1O	-8.952
CCN1CC2(CCCCN2C(=O)C2CCCCC2)CC1=O (stereo unspecified)	-14.04
CC(C)c1nsc(N2CCOC3(CCCC3)C2)n1	-27.55
CN(C)c1ncccc1C(=O)N1CCN(C2=NCC(C)(C)S2)CC1	-14.23
N#Cc1cccc(S(=O)(=O)Nc2c(F)cccc2N2CCCC2)c1	-6.503
O=C(NCc1ccccn1)NCC(O)c1ccccc1C(F)(F)F (stereo unspecified)	-3.765
CCC(C)N(Cc1cccnc1)Cc1cc2c(cc1OC)OCO2 (stereo unspecified)	6.738
CCNC(=O)N1CC[C@@H](CC(=O)O)[C@@H](CC2=NCCc3ccccc32)C1	7.982
O=C(O)C(F)(F)F.O=C([C@@H]1C[C@@H]2CCN(C3CCOCC3)C[C@@H]2O1)N1CCCC1	130.2
OCCOCc1n[nH]c2c1CN(Cc1cccs1)C2	-8.945
CCS(=O)(=O)N1CCCn2cnc(COc3cccnc3)c2C1.O=C(O)C(F)(F)F	90.76
Cc1noc(C)c1CN1CC[C@H]2OCC[C@@H](C(=O)N3CCCO3)[C@@H]2C1	-14.86
COCCN(CCC#N)S(=O)(=O)c1cc(F)ccc1F	6.072
O=C1N(c2cccc(Cl)c2)Cc2nc(=O)[nH]n21	-8.298
Cc1ccccc1CC(=O)N(C)C1CCN(c2ccccn2)CC1	-4.877
O=C(O)C(F)(F)F.O=C(O)C(F)(F)F.O[C@H]1CCN(CC2CC2)[C@H]1Cc1ccncc1	1.351

Structure (SMILES)	Percent Effect [%]
Cc1cc(C)n(C2CCCN(C(=O)c3ccn(C)c(=O)c3)C2)n1 (stereo unspecified)	-8.273
CCCS(=O)(=O)N1C[C@H]2C[C@H](C(=O)N(C)C)[C@@H](C1)O2	1.854
Cc1nc(NC2CCS(=O)(=O)CC2)cc(C2CCCNC2)n1 (stereo unspecified)	5.772
CC(C(=O)Nc1ccc(N2CCCC2)nc1)n1ccnc1 (stereo unspecified)	-0.9927
CCCn1cnc2c1CN(S(=O)(=O)Cc1ccccc1)[C@H](C(=O)OC)C2	-5.674
CCO[C@@H]1CC[C@H]2[C@H]1OCCN2CCOCc1ccccc1.O=C(O)C(F)(F)F	-21.46
Cc1cccc(CN2CCc3[nH]nc(C(=O)N4CCNC(=O)C4)c3C2)n1.O=C(O)C(F)(F)F	-67.35
Cc1ccc(N2CC[C@H](OCC3CC3)[C@@H]2Cc2cccnc2)nn1.O=C(O)C(F)(F)F	91.78
CC(C)c1noc(CS(=O)(=O)CC(=O)NCC(F)(F)F)n1	-6.707
Cc1ccc(OC2(C(=O)O)CCN(C/C=C/c3ccco3)CC2)c(C)n1	-5.357
CC(C)(C)OC(=O)N1CCN(S(=O)(=O)CCCC#N)C2(CCCCC2)C1	111.4
O=C(CN1C(=O)CCNC1=O)N1CCC2(CCc3ccccc32)CC1	-1.469
CCC(C)NC(=O)c1ccc(NC(=O)CCCn2cncn2)c(C)c1 (stereo unspecified)	-0.8579
O=C(O)C(F)(F)F.O=C1N(CC2CC2)CCC12CCN(Cc1ccoc1)CC2	112.5
Cc1cccc(CN2CC[C@@H]3O[C@@H](C(=O)N4CCN(C)CC4)C[C@@H]32)n1	123
COCc1cccc(CNCc2c(C)nn(C)c2N2CCOCC2)c1	117.6
COCCN(c1cc(C)nc2nc(C(F)(F)F)nn12)C1CCCC1	-0.8248
O=C(NC[C@H]1OC[C@@H](NC2CCCCC2)[C@@H]1O)Nc1ccccc1	2.791
CN1CCCCC[C@@H]2[C@@H]1[C@H](c1ccccc1)CN2C(=O)c1ccccn1	114.6
COCC(=O)N1CCc2nc(NC(C)C)nc(NC(C)C)c2CC1	95.04
O=c1cc(N2CCCCC2)cnn1CCCn1cccn1	21.14
O=C(O)C(F)(F)F.O=C(c1cscn1)N1CC[C@@H]2[C@@H]1CCN2CC1CCOCC1	90.26
CCCn1ncc(CN2C[C@@H]3CCCN3C[C@@H]2Cc2ccccc2)c1C	119.2

Structure (SMILES)	Percent Effect [%]
CCO[C@@H]1CC[C@H]2[C@H]1OCCN2C(=O)CC1=CCCCC1	124.5
Cc1c(C)n(CC(O)CN2CCN(CCO)CC2)c2c(Cl)cccc12.Cl (stereo unspecified)	3.197
Cc1ccccc1CSc1nc(N)cc(N2CCCC(O)C2)n1 (stereo unspecified)	-23.5
COc1ccc(CN2CCOC(CCc3ccnc(N)c3)C2)cc1 (stereo unspecified)	124.3
Cc1ncnc2c1CCN(C(=O)CN(C)C)CC2.O=C(O)C(F)(F)F	-6.566
Cc1cc(N2CCCN(Cc3ccc(C)o3)CC2)ccn1	-3.581
Clc1ccc(CN(CCN2CCOCC2)Cc2cccnc2)c(Cl)c1	143.8
CN(C)C(=O)c1nc(CN2CC(Cc3ccccc3)CC2=O)no1 (stereo unspecified)	4.683
CNC(=O)CCc1cccc(C2CCCN(c3cc(C)ncn3)C2)n1 (stereo unspecified)	97.41
CNC(=O)N1CCc2nc(C(=O)Nc3cccnc3)sc2CC1	-5.762
CC(=O)c1cccc(OCCCC(=O)N(C)Cc2cccc(O)c2)c1	-0.5874
Cc1cc(CNC(=O)[C@H]2CCCCN2C(=O)OC(C)(C)C)on1	-34.39
CC(C)(C)OC(=O)N1CCN(S(C)(=O)=O)C2(CCCCC2)C1	138.8
Cc1cc(C)n(CC(=O)N2C[C@@H]3CC[C@H](C2)N(CC2CCC2)C3)c(=O)n1	9.507
CN(Cc1nccs1)C1CCN(c2cccc(-c3cscn3)c2)CC1	-5.707
Cc1c(C(=O)N2CCCC(n3cncn3)C2)cnn1C (stereo unspecified)	111.3
Cc1cc(=O)n2nc(Oc3cccc(I)c3)sc2n1	98.58
Cn1cc(CN2CC[C@@H]3[C@@H](CCC(=O)N3CCC3=CCCCC3)C2)cn1	-6.139
CN(C)c1cccc(C(=O)Nc2cnn(Cc3ccccn3)c2)c1	-6.173
Cc1ccc(Oc2ncccc2C(=O)N(C)CCCN(C)C)c(C)c1	137.8
O=C(C1CCOCC1)N1C[C@@H]2OCCN(CCN3CCCC3)[C@@H]2C1	-5.298
COCCC(=O)N1CCC2(COCc3cnc(-c4cccnc4)nc32)C1 (stereo unspecified)	82.83
